An excerpt weighted towards active compounds, which were near 4.3% of everything screened.
uPA generation: qHTS for Inhibitors of Cell Surface uPA Generation; cell surface uPA generation assay, qHTS; Potency, µM (highest dose often 38.3 µM), usual class: inhibitors; 0.31% of 330,000 active; active = well fitted inhibition curve with a large enough effect; inconclusive = small, poorly fitted or top-dose-only effect; inactive = no such curve, though single readings can be large or run the other way; tested in mouse RAW 264.7 cells; also: nearly all actives have a fitted effect of over 55% in size
Giardia killer: Small Molecules that selectively kill Giardia lamblia: qHTS; 0.15% of 340,000 active; AID 540267, 2011; activity change, % at 7.66 µM, hits read low; Giardia lamblia trophozoite viability; in the data active = activity change below about -80%; inconclusive = between about -30% and that limit;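 also: parasites exposed to compound for two days anaerobically before the ATP read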
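Viability, read as ATP luminescence: trophozoites at 100 cells/well, compound added, 48 hrs anaerobic at 37 deg C, then 15-30 min room-temperature development before reading.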
MCF10A rerep: A quantitative high throughput screen for small molecules that induce DNA re-replication in MCF 10a normal breast cells; MCF 10A DNA re-replication, Hoechst nuclear intensity, 48 h; Potency, µM (doses to about 46.1 µM), actives largely listed as activators; 2.9% of 350,000 active; AID 624296, 2012; also: nearly all actives have a fitted effect of over 50% in size
SW480 rerep: A quantitative high throughput screen for small molecules that induce DNA re-replication in SW480 colon adenocarcinoma cells. 1.8% of 340,000 active. SW480 DNA re-replication, Hoechst DNA content imaging, 48 h. Potency, µM (titrated, usually from 46.1 µM), hits mostly activators; also: nearly all actives have a fitted effect of over 55% in size
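SW480 cells exposed to compounds for 48 hr at 37 C, 5% CO2, then Hoechst-stained 40 min. Nuclear DNA content imaged by fluorescence scanning (405 nm excitation, 500-530 nm emission); re-replication scored as increased high-intensity nuclei.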
Hits are given with their value; [ ] = another dose, or the depositor's remark. Unless noted, calls follow the shape of the dose curve; as a rule, active = well fitted activation curve with a large enough effect; inconclusive = small, poorly fitted or top-dose-only effect; inactive = no such curve, though single readings can be large or run the other way.

What do the screens show for `CCn1c2ccccc2c2cc(NS(=O)(=O)c3ccc(C)cc3)ccc21`?
uPA generation: inactive; Giardia killer: inactive; MCF10A rerep: 18µM; SW480 rerep: inconclusive

Results for CCN(CC)CCCNc1oc(/C=C/c2ccccc2)nc1C#N ?
uPA generation: inactive; Giardia killer: inactive; MCF10A rerep: inconclusive; SW480 rerep: 21µM

What do the screens show for `COCCCn1c(=O)/c(=C\c2ccccc2OC(F)F)s/c1=C(/C#N)C(=O)NC(C)C`?
uPA generation: inactive; Giardia killer: inactive; MCF10A rerep: inactive; SW480 rerep: inactive

How did O=C(CCl)NC1CCCc2ccccc21 (stereo unspecified) do in these assays?
uPA generation: inactive; Giardia killer: inactive; MCF10A rerep: inactive; SW480 rerep: inactive

How did COC(=O)c1ccc(/C=C/c2nc3ccccc3c(=O)[nH]2)cc1 do in these assays?
uPA generation: inactive; Giardia killer: inactive; MCF10A rerep: inactive; SW480 rerep: inactive

What do the screens show for `Oc1c(Br)cc(Br)cc1/C=N/NC(=S)N[C@H]1CC2C=CC1C2` (stereo partly specified)?
uPA generation: inactive; Giardia killer: inactive; MCF10A rerep: 5.8µM; SW480 rerep: inconclusive

How did CC1CCc2c(sc3ncnc(SC(C)C(=O)NCC4CCCO4)c23)C1 (stereo unspecified) do in these assays?
uPA generation: inactive; Giardia killer: inactive; MCF10A rerep: inconclusive; SW480 rerep: inactive

Results for Brc1ccc(CNc2nc3ccccc3n2CCN2CCCCC2)cc1 ?
uPA generation: inconclusive; Giardia killer: -83; MCF10A rerep: inactive; SW480 rerep: inactive

What do the screens show for `O=C(N/N=C/c1ccccn1)c1cc(-c2ccc(Cl)s2)[nH]n1`?
uPA generation: inactive; Giardia killer: inactive; MCF10A rerep: inactive; SW480 rerep: inactive

What do the screens show for `COc1ccc(-c2cc(C3CC3)nc3sc(C#N)c(N)c23)cc1`?
uPA generation: inactive; Giardia killer: inactive; MCF10A rerep: 3.7µM; SW480 rerep: 13µM

Results for Clc1ccc2oc(-c3ccccc3)cc(=NCCCN3CCOCC3)c2c1 ?
uPA generation: inactive; Giardia killer: -87; MCF10A rerep: inactive; SW480 rerep: inactive

How did CN1CCc2nc3sc(C(=O)C45CC6CC(CC(C6)C4)C5)c(N)c3cc2C1 do in these assays?
uPA generation: inactive; Giardia killer: inactive; MCF10A rerep: 9.2µM; SW480 rerep: 21µM

How did Cc1ccc(/C=C/C(=O)Nc2ccc([N+](=O)[O-])cc2)o1 do in these assays?
uPA generation: inactive; Giardia killer: inactive; MCF10A rerep: inactive; SW480 rerep: inactive

Results for O=C(NCCCn1ccnc1)c1cc2nc(-c3ccc(Br)cc3)cc(C(F)(F)F)n2n1 ?
uPA generation: inactive; Giardia killer: inactive; MCF10A rerep: 15µM; SW480 rerep: inconclusive

Results for NC(=O)C1CCN(c2nc(C3CC3)nc3c2nnn3Cc2ccccc2Cl)CC1 ?
uPA generation: inactive; Giardia killer: inactive; MCF10A rerep: 21µM; SW480 rerep: inactive

What do the screens show for `Cc1cc(-c2nnc(SCC(=O)c3ccc(F)cc3)o2)no1`?
uPA generation: inactive; Giardia killer: inactive; MCF10A rerep: inactive; SW480 rerep: inactive

What do the screens show for `COC(=O)c1cn(C(=O)c2ccccc2Cl)c2ccccc12`?
uPA generation: inactive; Giardia killer: inactive; MCF10A rerep: inconclusive; SW480 rerep: inactive

What do the screens show for `CC(CC(=O)Nc1cccnc1)c1ccccc1` (stereo unspecified)?
uPA generation: inactive; Giardia killer: inactive; MCF10A rerep: 12µM; SW480 rerep: inactive

Results for COC(=O)/C=C1/SC(=Nc2ccc(Cl)c(Cl)c2)NC1=O ?
uPA generation: inactive; Giardia killer: inactive; MCF10A rerep: 26µM; SW480 rerep: inactive

What do the screens show for `CC(=O)CSc1nnc2c3ccccc3nc(C(C)(C)C)n12`?
uPA generation: inactive; Giardia killer: inactive; MCF10A rerep: inconclusive; SW480 rerep: inconclusive

What do the screens show for `CCC1=NN(C(=O)COc2ccccc2)C(O)(c2ccncc2)C1` (stereo unspecified)?
uPA generation: inactive; Giardia killer: inactive; MCF10A rerep: inactive; SW480 rerep: 6.51µM

How did O=[N+]([O-])c1ccc(NN=Cc2cccc(O)c2)nc1 do in these assays?
uPA generation: inactive; Giardia killer: inactive; MCF10A rerep: 16µM; SW480 rerep: inconclusive

What do the screens show for `O=C(Nc1nnc(-c2ccco2)o1)c1ccc([N+](=O)[O-])s1`?
uPA generation: inactive; Giardia killer: -81; MCF10A rerep: 21µM; SW480 rerep: inconclusive

What do the screens show for `CCOC(=O)c1cnc(-n2nc(C)cc2C)nc1NCCO`?
Giardia killer: inactive; MCF10A rerep: inactive; SW480 rerep: inactive

How did O=C(CSc1nc2ccccc2nc1N1CCOCC1)N1CCN(c2ccccc2)CC1 do in these assays?
uPA generation: inactive; Giardia killer: inactive; MCF10A rerep: inactive; SW480 rerep: inactive

What do the screens show for `CC(C)(C)OC(=O)NS(=O)(=O)NCc1ccco1`?
Giardia killer: inactive

How did O=C(NCC1CCCO1)c1ccc(NS(=O)(=O)c2ccccc2)cc1 (stereo unspecified) do in these assays?
uPA generation: inactive; Giardia killer: inactive; MCF10A rerep: inactive; SW480 rerep: inactive

How did COc1cc(/C=N/NC(=O)c2cc(-c3ccccc3)nc3ccccc23)ccc1O do in these assays?
uPA generation: inactive; Giardia killer: inactive; MCF10A rerep: inactive; SW480 rerep: inactive

What do the screens show for `CCc1cc(C)cc(OCCOc2ccccc2/C=N/NC(C)=O)c1`?
uPA generation: inconclusive; Giardia killer: inactive; MCF10A rerep: inactive; SW480 rerep: inactive

What do the screens show for `Cn1cccc1/C=C1\SC(=Nc2ccccc2)NC1=O`?
uPA generation: 1.4µM; Giardia killer: inactive; MCF10A rerep: inconclusive; SW480 rerep: inconclusive

What do the screens show for `Cc1sc2nc(SCCN(C)C)n(-c3ccccc3)c(=O)c2c1-c1ccc(F)cc1`?
uPA generation: inactive; Giardia killer: inactive; MCF10A rerep: inconclusive; SW480 rerep: 18µM

What do the screens show for `CCCN1CNc2c(c(=O)[nH]c(=S)n2CCc2c(OC)cccc2OC)C1`?
Giardia killer: inactive

Results for COc1cc2oc3cc(C#Cc4ccc(N)cc4)ccc3c(=O)c2cc1OC ?
uPA generation: 4µM; Giardia killer: inactive; MCF10A rerep: 9.2µM; SW480 rerep: 9.2µM

Results for O=C(C(c1ccccc1)c1ccccc1)N1CCN(CCN2C(=O)c3cccc4cccc(c34)C2=O)CC1 ?
uPA generation: inactive; Giardia killer: inactive; MCF10A rerep: 15µM; SW480 rerep: inactive

How did C#CCNC(=O)C1=C[C@@H](C)C[C@@H](OCc2ccc(CO)cc2)O1 do in these assays?
uPA generation: inactive; Giardia killer: inactive; MCF10A rerep: inactive; SW480 rerep: inactive

How did CC(C)CC(NS(=O)(=O)c1ccccc1)C(=O)O (stereo unspecified) do in these assays?
uPA generation: inactive; Giardia killer: inactive; MCF10A rerep: inactive[0.0737 µM]; SW480 rerep: inactive

How did S=C1NCCc2ccc(Cl)cc2C1c1ccccc1Cl (stereo unspecified) do in these assays?
uPA generation: inactive; Giardia killer: inactive; MCF10A rerep: inactive; SW480 rerep: inactive
